Screening data (PubChem)
Most compounds without a hit are left out; they make up all but 0.28% or so of the library.
hcGAS inh – human cGAS inhibition | Q8N884 | recombinant h-cGAS, ATP depletion, Kinase-Glo luminescence | inhibition, % at 12.5 µM | actives 0.081% (n = 290,000) | AID 1259398;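 also: 0% = vehicle reaction and 100% = reaction without DNA for no activity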
Target sequence (Q8N884 whole entry, looked up): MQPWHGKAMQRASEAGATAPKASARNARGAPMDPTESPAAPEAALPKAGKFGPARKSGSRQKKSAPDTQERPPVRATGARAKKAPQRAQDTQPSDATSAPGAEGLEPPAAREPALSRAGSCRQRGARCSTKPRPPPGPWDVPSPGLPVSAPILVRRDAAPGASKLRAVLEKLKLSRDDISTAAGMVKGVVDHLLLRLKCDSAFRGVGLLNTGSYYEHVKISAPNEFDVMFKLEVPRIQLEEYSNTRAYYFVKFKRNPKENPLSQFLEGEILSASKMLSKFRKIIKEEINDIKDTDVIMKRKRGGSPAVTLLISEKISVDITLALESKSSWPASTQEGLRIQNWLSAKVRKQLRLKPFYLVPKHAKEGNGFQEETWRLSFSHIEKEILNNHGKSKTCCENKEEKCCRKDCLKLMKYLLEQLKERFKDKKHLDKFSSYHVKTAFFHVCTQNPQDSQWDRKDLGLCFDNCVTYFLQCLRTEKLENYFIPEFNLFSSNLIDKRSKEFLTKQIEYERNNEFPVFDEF
mcGAS lum – inhibitors of mouse cGAS. actives 0.15% (n = 160,000). inhibition, % at 12.5 µM. Q8C6L5. recombinant cGAS, Kinase-Glo ATP depletion luminescence;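 also: 0% = negative control wells and 100% = reference inhibitor with no enzyme activity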
NPYLR7 agonist – mosquito NPYLR7 agonism; HEK293T NPYLR7/Galpha15, GCaMP6s calcium fluorescence; activation, % at 10 µM; actives 0.15% (n = 270,000); AID 1259423; in the data active = activation above about 40%;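 also: 0% = vehicle and 100% = reference agonist at the receptor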
* = called active by the depositor; nt = not tested or not shown; ! = not active in a repeat. Rule as the data show it, unless noted: active = inhibition above about 40%; inactive = the rest.

SMILES | hcGAS inh | mcGAS lum | NPYLR7 agonist
O=C(/C=C/c1cccc([N+](=O)[O-])c1)n1cnc2ccccc21 | -2 | 42* | 4
O=C(Nn1c(O)c(C=C2C=Nc3ccccc32)sc1=S)c1ccccc1[N+](=O)[O-] | -5 | -5 | 12
COc1cc(CN2CCC(CO)(CCCc3ccccc3)CC2)cc(OC)c1O | -1 | -3 | -6
CCN(Cc1ccc(F)cc1)C(=O)c1cc(-c2ccncc2)n[nH]1 | -7 | nt | 27
O=S(=O)(NCc1ncc(-c2ccccc2)o1)N1CCCCCC1 | -5 | nt | 4
CC(=O)NCCc1ccc(O)c(O)c1 | -6 | -1 | 88*
Cc1ccc2sc(N(Cc3cccnc3)C(=O)c3ccc([N+](=O)[O-])cc3)nc2c1C | -6 | -9 | -7
Cc1cc(C)c(C)c(OCCCNC(=O)N2CCN(S(=O)(=O)c3ccccc3[N+](=O)[O-])CC2)c1 | -7 | -5 | 17
COC(=O)c1ccc(/C=C2/SC(=S)N(C(C(=O)O)C(C)C)C2=O)cc1 (stereo not drawn) | -3 | -7 | -2
CCN(CC)CCCC(C)NC(=O)c1cc(-c2ccc(OC)cc2)nc2cc(-c3ccccc3)nn12 (stereo not drawn) | 91* | 90* | 12
Cc1ccccc1Cn1c(CCNC(=O)c2ccco2)nc2ccccc21 | -5 | -8 | -3
O=c1[nH]c2n[nH]c(=S)n2c2c1CCCC2 | 51* | nt | -2
CCc1cccc(NC(=O)Cc2c(Cl)cc(C)nc2Cl)c1 | -2 | nt | 1
COc1ccccc1-n1c(CNC(=O)COc2ccccc2)nnc1SCC(=O)Nc1nccs1 | -8 | -6 | 12
CCCCC(=O)Oc1ccccc1C(=O)O | -6 | -5 | nt
COc1cc(CNCCN(C)C)cc2c1OCO2 | -7 | -4 | 2
COc1ccc(-c2cnn(CCC(N)=O)c2)c(C)c1 | 0 | nt | 47*
CC(NC(=O)C1CCN(S(=O)(=O)c2cc(Cl)ccc2Cl)CC1)C1CC1 (stereo not drawn) | -4 | -6 | 12
COc1cc(/C=C2\SC(=S)N(c3cccc(C(=O)O)c3)C2=O)ccc1O | -11 | -5 | 52*
COCC(=O)N1CCc2[nH]c3c(Cl)cc(Cl)cc3c2C1 | 48* | 96* | 1
CC1C(=O)N(c2cccc(F)c2)CCN1C(=O)C1CCCC1 (stereo not drawn) | -7 | -6 | -3
CCc1c(C)nc2c(-c3ccccc3)c(C)[nH]n2c1=O | 6 | nt | -2
O=C(c1ccc(F)cc1C(F)(F)F)N1CCN(c2nc3nccc(-c4cccnc4)n3n2)CC1 | 3 | 0 | -17
CCc1ccccc1C1c2cccn2CCCN1Cc1ccccc1[N+](=O)[O-] (stereo not drawn) | 1 | -3 | 12
O=C(NCCn1ncc2c(N3CCN(c4ccccc4)CC3)ncnc21)C1COc2ccccc2O1 (stereo not drawn) | -10 | -9 | 2
SMILES | hcGAS inh | mcGAS lum | NPYLR7 agonist
Clc1ccc(C2=Nc3ncnn3C(c3ccc(Cl)cc3)C2)cc1 (stereo not drawn) | -7 | nt | 8
CCc1ccc(/C=C2\C(=O)NN(c3ccc(Cl)c(Cl)c3)C2=O)cc1 | -8 | 15 | 6
CC(C)N=c1c([N+](=O)[O-])nn(-c2ccc(Cl)cc2)n1O | -3 | -9 | 95*
CC1CCN(C(=O)CO[C@H]2C[C@@H](C)CC[C@@H]2C(C)C)CC(C)(C)C1 (stereo partly drawn) | 0 | 1 | -15
CSc1cccc(CN2CCc3c(cccc3NC(=O)c3ccncc3)C2)c1 | 1 | nt | 5
CC(C)(C)c1ccc(NC(=S)NC(=O)c2cccs2)cc1 | -3 | nt | 3
CSc1ccc(C2CC(c3cccs3)=Nc3ncnn32)cc1 (stereo not drawn) | -5 | nt | 124*
CCN(CC)CCNc1nc2c(F)cccc2s1 | -10 | nt | 4
COc1ccc(C)cc1-n1c(SCC(=O)O)nnc1-c1cc(C)nn1C | 44* | -9 | 8
CCN(CC)c1nc2ccsc2c(=O)n1CCC(=O)NCc1ccccc1OC | -4 | -3 | -2
COC(=O)C1=C(C)NC(C)=C(C(=O)OC)C1c1cc(Cl)ccc1OC(F)F | -2 | -3 | 1
O=C1/C(=C/c2ccc(-c3cccc(Cl)c3)o2)NC(=S)N1c1ccccc1 | -3 | 0 | 4
NC(=O)CN1c2cccc3cccc(c23)S1(=O)=O | 4 | nt | 106*
COc1cc(C=C(C#N)S(=O)(=O)c2cc(Br)ccc2Br)cc(OC)c1 | -5 | nt | 10
CCCOC1(CN)CCCCC1 | -10 | -18 | 4
CCC(C)NC(=O)c1cc(NC(=O)C(C)Cl)ccc1N1CCN(c2ccccc2OC)CC1 (stereo not drawn) | -10 | -6 | 0
CCOC(=O)c1ccc(CC2SC(=NN=Cc3ccccc3O)NC2=O)cc1 (stereo not drawn) | -6 | -9 | -1
N#CC1C(=N)Oc2cc(N)ccc2C1c1c(Cl)cccc1Cl (stereo not drawn) | -5 | 9 | 160*
COCCCNCc1c(-c2ccc(F)cc2)noc1N1CCOCC1 | -3 | nt | 46*
COc1ccccc1NC(=O)c1ccc(-n2nc(-c3cccc(C)c3)cc2N)cc1 | 2 | 1 | -8
CCCC(C(=O)O)N1C(=O)/C(=C/c2ccc(O)cc2)SC1=S (stereo not drawn) | -4 | -4 | 79*
Cc1cc(=O)n2[nH]c(C)c(-c3ccc(F)cc3)c2n1 | -1 | nt | 0
COc1ccc(OC)c(CCNc2nc3cnc(-c4cccc5ccccc45)cc3n2C)c1 | -6 | -7 | 59*
CC(C(=O)NCCc1cccs1)N1CCC(n2ccnc2)CC1 (stereo not drawn) | -4 | nt | 1
CCOC(=O)N1CCN(/C=C(\C#N)c2nc3ccccc3s2)CC1 | 1 | -1 | -9
SMILES | hcGAS inh | mcGAS lum | NPYLR7 agonist
C=CCN(CC(=O)N1CCc2sccc2C1COc1cccc(F)c1)CC(O)COCc1ccccc1 (stereo not drawn) | -5 | -5 | 17
C#CCOCC(O)CN(Cc1ccc(F)cc1)Cc1ccc2c(c1)OCO2 (stereo not drawn) | -4 | 77* | 9
C=CCOCC(O)CN(Cc1ccc2c(c1)OCO2)Cc1ccc(C)s1 (stereo not drawn) | -4 | 83* | 19
Cc1cc(C)c2c(=O)c(-c3nc(-c4ccccc4)c(C)[nH]3)coc2c1 | -1 | nt | 10
CCOc1ncccc1NC(=O)N1CCc2c([nH]c3ccccc23)C1C (stereo not drawn) | 2 | nt | 2
Cc1cc(=O)[nH]c(CN2CCN(c3ccccc3F)CC2)n1 | -10 | nt | nt
CC(C)Oc1nc(-c2cccc(F)c2)n(-c2ccc(NC(=O)c3ccc([N+](=O)[O-])cc3Cl)cc2)n1 | 4 | 1 | -3
COC(=O)C1CCN(C(=O)Cn2cc(C(F)(F)F)cc(Cl)c2=O)CC1 | -12 | nt | 1
CC(=O)N1CC(CO)C2(CCN(C(=O)C3CC=CC3)CC2)C1 (stereo not drawn) | -9 | -5 | nt
Cc1cc(N2CCN(c3ccccc3F)CC2)nc(SCc2cccc(C(=O)N3CCOCC3)c2)n1 | 5 | 0 | -3
CC(=O)CSc1sc2c(O)cc(=O)[nH]c2c1C#N | -2 | 73* | 13
COCCCNCc1c(-c2ccccc2)noc1N1CCc2ccccc2C1 | -3 | nt | 15
CCOC(=O)c1c(-c2ccccc2)csc1N=Cc1nc(-c2ccccc2)oc1O | -6 | -8 | 97*
